# Experimental data reported in PubChem BioAssay (NCI).
# About 83,000 compounds went through this panel and 20% of them were active in at least one assay; those are over-represented in the sample as a whole.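 Values shown are percent growth following 48 h exposure of cells in 96-well plates to a single concentration of compound; below 10 was considered active.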 A number with no mark means an inactive call. Active and inactive are the calls of the source.
# Experiments:
# Assay in all cases: NCI-60 one-dose screen, 48 h (100 = growth as untreated, 0 = no growth, -100 = all killed)
# Details in all cases: 10 µM unless noted
# DU-145 prostate = tested on: DU-145 prostate
# K-562 leukemia = tested on: K-562 leukemia
# MALME-3M melanoma = tested on: MALME-3M melanoma
# MDA-MB-231 breast = tested on: MDA-MB-231 breast
# RXF 393 renal = tested on: RXF 393 renal
# SF-268 CNS = tested on: SF-268 CNS
# SF-295 CNS = tested on: SF-295 CNS
# SF-539 CNS = tested on: SF-539 CNS
# UACC-257 melanoma = tested on: UACC-257 melanoma
# M14 melanoma = tested on: M14 melanoma
SMILES,growth (DU-145 prostate),growth (K-562 leukemia),growth (MALME-3M melanoma),growth (MDA-MB-231 breast),growth (RXF 393 renal),growth (SF-268 CNS),growth (SF-295 CNS),growth (SF-539 CNS),growth (UACC-257 melanoma),growth (M14 melanoma)
Cn1ccnc1C(=O)/C=C/c1ccc(CC(=O)Nc2ccc(Br)cc2)cc1,3.61% (active),6.58% (active),75.5%,10.1%,21%,16.2%,19.4%,-38.5% (active),79.1%,53.6%
NC1=Nc2cc(OCCCN3Cc4ccccc4C3)c(OCC3CC3)cc2C12CCCC2,78.6%,-8.16% (active),-58.3% (active),36.2%,60.6%,74.1%,64.6%,49.2%,-47.2% (active),-70.2% (active)
c1cn2cc(-c3ccc4cn[nH]c4c3)nc(Nc3ccc(N4CCOCC4)cc3)c2n1,53.3%,65.9%,74.8%,55.1%,12.4%,34.9%,66.4%,46.9%,62.6%,55.1%
COc1cc(NC2CCC(=O)N2c2ccc(Cl)cc2Cl)cc(OC)c1OC (stereo not given),103%,106%,93.3%,111%,120%,98.7%,101%,101%,99.1%,94.9%
O=C(Nc1cnn2ccc(N3CCC[C@@H]3c3cc(F)ccc3F)nc12)N1CC[C@H](O)C1,110%,74.8%,114%,88.2%,80.7%,91%,96.9%,77.4%,70.8%,81.5%
CN[C@@H]1C[C@H]2O[C@@](C)([C@@H]1OC)n1c3ccccc3c3c4c(c5c6ccccc6n2c5c31)C(=O)N[C@H]4O,3.62% (active),-15.6% (active),-81.2% (active),-48.5% (active),-94.3% (active),-66.5% (active),-75.8% (active),-88.4% (active),-88.4% (active),-56.6% (active)
O=C1C=CC2(NN=C(c3ccccc3)N2c2cccc(Cl)c2)c2cccc(O)c21 (stereo not given),95.9%,23%,38.7%,68.6%,118%,72.4%,40.8%,33.9%,30.8%,53.2%
O=C1C=CC2(NN=C(c3ccccc3)N2c2cccc(Cl)c2)C(Cl)=C1 (stereo not given),103%,28.6%,107%,61.6%,92.4%,74.9%,76.7%,96.8%,78.4%,84.7%
CC/C(=C(/c1ccc(Cl)cc1)c1ccc(OCCN2CCCCC2)cc1)c1ccc(Cl)cc1,89.8%,26.2%,82.9%,94.3%,96.6%,88%,60.6%,87.8%,78.3%,76.6%
C[C@H](NC(=O)c1c(N)nn2cccnc12)c1cc2cccc(C#Cc3cnn(C)c3)c2c(=O)n1-c1ccccc1,34.6%,17.4%,50.1%,37.8%,-16% (active),25.3%,11.6%,21.7%,39.1%,29.5%
CCN(CCCOc1ccc2c(Nc3cc(CC(=O)Nc4cccc(F)c4)[nH]n3)ncnc2c1)CCOP(=O)(O)O,88.5%,48.4%,31.9%,79.5%,96.7%,76%,73.5%,48.8%,49.9%,45.1%
CCc1cc2c(cc1N1CCC(N3CCOCC3)CC1)C(C)(C)c1[nH]c3cc(C#N)ccc3c1C2=O,10.1%,2.08% (active),-27.4% (active),-7.59% (active),-1.05% (active),-2.19% (active),-3.18% (active),-71.8% (active),-20% (active),-26.1% (active)
